Screening data as filed in PubChem BioAssay.
A selection: hits, their analogues and other compounds. The true share with any hit is near 4%.
HIF-2a block = blocks HIF-2a reporter activity | 786-0 RCC cells HIF-2a reporter, luciferase luminescence, overnight | inhibition, % at 18.8 µM | 0.72% of 360,000 active;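 active = inhibition of the luminescence signal of 40% or more relative to plate controls, in a single-dose primary screen at 18.75 µM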
TWEAK Fn14 block = TWEAK-Fn14 signaling inhibition. inhibition, % at 10 µM. TWEAK-stimulated Fn14 reporter cells, luciferase luminescence, 8 h. 2% of 360,000 active; in the data active = inhibition above about 50%
KKLEB tox = reduces viability of KKLEB cystic fibrosis airway cells. KKLEB CF airway cells viability, ATPlite luminescence, overnight; stronger effect = lower value; cells stimulated with P. aeruginosa culture filtrate. activity change (cytotoxicity), % at 5 µM. 0.36% of 360,000 active. AID 602141;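 active = corrected activity change at or below -50% at 5 µM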
TROY NFkB inh = inhibitors of TROY-dependent NF-kB signaling | Q293 LMP1-TROYcd NF-kB luciferase reporter, 4 h | inhibition, % at 10 µM | 0.98% of 360,000 active;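 active = compounds whose plate-normalised and pattern-corrected inhibition of the luciferase reporter signal at the single screening dose is 50% or more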
Peg3 promoter = inhibitors of Peg3 promoter; 1.7% of 360,000 active; inhibition, % at 20 µM; HeLa PEG-Prom luciferase reporter, luminescence, overnight; AID 588405;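 active = inhibition of at least 50% at 20 µM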
CF NFkB block = cystic fibrosis NF-kB activation inhibition | KKLEB NF-kB-GFP reporter, PAF-induced, GFP fluorescence overnight | 0.86% of 360,000 active | inhibition, % at 5 µM;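 active = at least 50% inhibition at 5 µM, scaled per plate between neutral and stimulator controls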;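 also: PAF is a Pseudomonas aeruginosa culture filtrate used as stimulus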
Each line names hits and unclear results; the compound was inactive in the other large screens.

C/C(CC(=O)NCc1ccco1)=N\NC(=O)c1ccc([N+](=O)[O-])cc1Cl	none
CCOC(=O)C1=C(COC(=O)COc2ccc(Br)cc2)NC(=O)NC1C (centres undefined)	none
Cc1cc(C)cc(OCC(O)CN2CCC(CN3C(=O)c4cccc5cccc(c45)C3=O)CC2)c1 (centres undefined)	Peg3 promoter 75
CCCC(O)(c1ccc(Cl)cc1)C(CN1CCOCC1)c1ccccc1 (centres undefined)	Peg3 promoter 57
CCN(CC)C(=O)C1=C(C)N(Cc2ccc(C(C)(C)C)cc2)C(=O)C(CC(=O)NC2CC2)C1 (centres undefined)	none
CC[C@@H](C)C(C(=O)N1CCN(C(=O)OC(C)(C)C)CC1)n1cc(-c2cn([C@@H](C)C(=O)N3CCN(C(=O)OC(C)(C)C)CC3)nn2)nn1 (some centres undefined)	TROY NFkB inh 55
COC(=O)c1ccc2nc(-c3ccc(OC)c(OC)c3)c(Cc3ccc(OC)cc3C)n2c1	none
COc1ccc(-c2noc(CCC(=O)O)n2)cc1	none
CCCOC(=O)CN1C(=O)c2ccccc2C1=O	TWEAK Fn14 block 82 (no result: TROY NFkB inh)
O=C(Nc1cccc2c1CCCC2)c1ccc(Cl)c([N+](=O)[O-])c1	none
CC(C)CC1C(=O)N(Cc2cn(CCC3OCCCO3)nn2)CCS(=O)(=O)N1Cc1ccc(-c2ccc(Cl)nc2)cc1 (centres undefined)	none
Cn1c(N)c(C(=O)COC(=O)c2ccccc2C(=O)c2ccccc2)c(=O)n(C)c1=O	none
CCCCCNC(=O)C(c1ccc(OC)cc1)n1c(=O)c(-c2cc3ccccc3[nH]2)nc2ccccc21 (centres undefined)	none (no result: TWEAK Fn14 block, KKLEB tox, TROY NFkB inh, Peg3 promoter, CF NFkB block)
COc1ccc(Cn2c(O)c(C=Nc3ccccc3C(=O)O)c3ccccc3c2=O)cc1	TROY NFkB inh 52.0
COc1ccc(S(=O)(=O)Nc2c(C)cc(C)cc2C)c2cccnc12	none
Cc1cccc(OCCN2C(=O)C(=O)c3cc(C)ccc32)c1	CF NFkB block 54
S=C(NCc1ccccn1)Nc1ccc(Cl)cc1	TWEAK Fn14 block 72 (no result: TROY NFkB inh)
O=C(Nc1cccc(-c2cccc(F)c2)c1)C1CCN(C2CCOCC2)CC1	none
N#CC1=C(N)NC(SCc2ccc(Cl)cc2)=C(C#N)C12CCCCC2	none
Cc1ccc(NC(=O)CNc2ccc(Cl)c(Cl)c2)cc1S(=O)(=O)N(C)C	TWEAK Fn14 block 91
Cc1nc(SCc2nc3ccc(C(=O)c4ccccc4)cc3[nH]2)c2oc3ccccc3c2n1	none
COc1ccc(CNC(=O)CNS(=O)(=O)c2ccc(Cl)cc2)cc1	TWEAK Fn14 block 82, TROY NFkB inh 80
CO[C@H]1/C=C/O[C@@]2(C)Oc3c(C)c(O)c4c(O)c(c(C=NN5CCN(C)CC5)c(O)c4c3C2=O)NC(=O)/C(C)=C\C=C\[C@H](C)[C@H](O)[C@@H](C)[C@@H](O)[C@@H](C)[C@H](OC(C)=O)[C@@H]1C	CF NFkB block 55
Cc1[nH]n(-c2ccccc2)c(=O)c1N=Nc1cccc(C(=O)O)c1	HIF-2a block 64, TWEAK Fn14 block 58, Peg3 promoter 64
CCOC(=O)N1CCC(NC(=O)c2ccc3c(c2)N=C(CC)c2cc(C)ccc2S3)CC1	none
CN(CCOc1ccc(Cl)cc1)C(=O)c1cccc(S(=O)(=O)N2CCN(c3ccccc3)CC2)c1	TWEAK Fn14 block 50
CCOc1ccc(NC(=O)NCCCN2CCCC2)cc1	TWEAK Fn14 block 90
COc1ccccc1CN1C[C@@H]2C[C@@H](c3ccc(C)c(C)c3)N3CCC[C@@]23C1=O	none
Cc1ccc(S(=O)(=O)N2C[C@H]3n4c(=O)ccc(=O)n4C[C@H](OC(=O)NCC4CCCCC4)[C@@]3(O)C2)cc1	TWEAK Fn14 block 61, Peg3 promoter 94
COCCN(CC(=O)Nc1cccc(C)c1C)C(=O)c1oc2c(Cl)cccc2c1C	Peg3 promoter 51.5
CCOC(=O)C1=C(CN2CCN(C(=O)c3ccco3)CC2)NC(=O)NC1c1ccccc1 (centres undefined)	none
O=C(CN1CCC(C(=O)c2ccc(Cl)cc2)CC1)NC1CCCC1	none
O=S(=O)(c1ccc(Cl)cc1)N1CCN(CCc2ccncc2)CC1	none
O=C(Nc1ccc2oc(-c3ccccc3)nc2c1)c1ccc2c(c1)OCCO2	TROY NFkB inh 58
CCCCn1c(N)c(N(CCOC)C(=O)c2ccc3c(c2)OCCO3)c(=O)[nH]c1=O	none
O=C1N/C(=C/c2ccc(N3CCOCC3)o2)C(=O)N1c1ccccc1	TWEAK Fn14 block 53.4
